NPSR antagonist – qHTS Assay for Antagonists of the Neuropeptide S Receptor: cAMP Signal Transduction | Q6W5P4 | CHO-NPSR cells, cAMP TR-FRET, antagonist mode | Potency, µM (highest dose often 38.3 µM), actives largely listed as inhibitors | hit rate 1% among 220,000 | AID 1461, 2008; also: nearly all actives have a fitted effect of over 50% in size
Target sequence (Q6W5P4 whole entry, looked up): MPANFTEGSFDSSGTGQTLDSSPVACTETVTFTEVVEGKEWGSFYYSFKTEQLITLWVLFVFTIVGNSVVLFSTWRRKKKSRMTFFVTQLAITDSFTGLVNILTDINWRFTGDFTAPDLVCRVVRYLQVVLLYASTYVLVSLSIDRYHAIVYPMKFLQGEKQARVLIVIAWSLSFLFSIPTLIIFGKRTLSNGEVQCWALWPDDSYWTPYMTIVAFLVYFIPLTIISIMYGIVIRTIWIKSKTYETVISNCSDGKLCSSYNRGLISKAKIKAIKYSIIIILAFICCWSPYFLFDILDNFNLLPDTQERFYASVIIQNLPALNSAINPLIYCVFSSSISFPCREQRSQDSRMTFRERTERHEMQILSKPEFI
RORg inh – qHTS for inhibitors of ROR gamma transcriptional activity; hit rate 5.4% among 310,000; Potency, µM (series often up to 53.6 µM), most hits filed as inhibitors; Drosophila S2 Gal4-RORgamma UAS-luciferase reporter, 20 h; Nuclear receptor ROR-gamma (Mus musculus), P51450; also: nearly all actives have a fitted effect of over 60% in size
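Drosophila Schneider cells stably carrying a metallothionein-driven Gal4 DBD–ROR gamma fusion and a UAS-Photinus luciferase reporter were exposed to compound for 1 hr, then induced with copper sulfate (700 uM final) for 20 hr at ambient temperature before luminescence reading.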
VP16 counter – VP16 counterscreen qHTS for inhibitors of ROR gamma transcriptional activity | AID 2546, 2010 | hit rate 3.5% among 310,000 | Potency, µM (top dose mostly 53.6 µM), hits mostly inhibitors | Drosophila S2 Gal4-VP16 UAS-luciferase, luminescence, 20 h;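 also: Gal4-VP16 expression switched on by copper sulfate through the metallothionein promoter; nearly all actives have a fitted effect of over 50% in size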
B2AR arrestin – qHTS assay of beta-arrestin-biased ligands of beta2-adrenergic receptor. beta-arrestin recruitment to beta2AR, cell-based reporter. hit rate 0.02% among 330,000. Beta-2 adrenergic receptor (Homo sapiens), P07550. Potency, µM (highest dose often 46.1 µM), actives largely listed as activators. AID 492947, 2010; also: nearly all actives have a fitted effect of over 65% in size
Of the large screens only hits and unclear results are named; the others gave an inactive call. Most compounds without a hit are left out; they make up all but 5.7% or so of the library. Calls follow the shape of the dose curve; as a rule, active = well fitted curve in the direction sought with a large enough effect; inconclusive = small, poorly fitted or top-dose-only effect, or another doubt; inactive = no such curve, though single readings can be large; an effect the other way counts as inactive or inconclusive.

O=C(c1cc(-c2cccc(O)c2)on1)N1CCCCC1	RORg inh 0.71µM
CCN(CC)C(=S)NC(=O)c1ccc(F)cc1	RORg inh 0.79µM, VP16 counter 2.8µM
COc1cccc(-c2cc(N(C)Cc3ccco3)ncn2)c1	RORg inh inconclusive (no result: NPSR antagonist, B2AR arrestin)
CCCOc1ccccc1/C=C(\C#N)C(=O)Nc1cccnc1	RORg inh inconclusive
O=C(COC(=O)c1ccc(S(=O)(=O)Nc2ccccc2)cc1)NCCC1=CCCCC1	none
Cc1ccc(C(=O)N/N=C\c2ccccn2)cn1	none
CC(=O)N1CCn2c3c(c4cc(C)ccc42)CCCC31 (stereo unspecified)	none
CN(C)CCNC(NC(=O)c1cccs1)C(Cl)(Cl)Cl (stereo unspecified)	none
CCC[C@@H]1C[C@@]1(CCC)C(NC(=O)c1ccccc1)c1cccc(Cl)c1 (stereo partly specified)	none (no result: NPSR antagonist, B2AR arrestin)
COc1ccc(NS(=O)(=O)c2ccc3ccccc3c2)c2ncccc12	RORg inh 0.71µM, VP16 counter 1.1µM (no result: NPSR antagonist)
CC(C)CC(NC(=O)c1ccc(Cl)cc1)C(=O)OCC(=O)c1ccc2c(c1)NC(=O)CO2 (stereo unspecified)	NPSR antagonist 10µM, RORg inh 11µM, VP16 counter 7.1µM
CCN(C(=S)NC(=O)c1ccccc1Br)C1CCCCC1	RORg inh 1µM, VP16 counter 2.8µM
CC1=CC(=C(C#N)c2nc3ccccc3s2)C=C(C)N1c1ccc(F)cc1	RORg inh inconclusive
COc1ccc(C2=CCN3CCCCC3C2)c(-c2ccc(OC)c(OC)c2)c1 (stereo unspecified)	none (no result: NPSR antagonist, RORg inh, VP16 counter)
Cn1cc(Cl)c(-c2n[nH]c(=S)n2-c2ccc(F)cc2)n1	none
Cc1ccc(O)c(N=Nc2ccccc2)n1	RORg inh 1µM, VP16 counter 2.82µM (no result: B2AR arrestin)
Cc1cccc(C(=O)NNC(=O)c2ccccc2Br)c1	VP16 counter inconclusive (no result: NPSR antagonist)
C/C(=C\C(=O)c1ccc(Br)cc1)Nc1ccc(Cl)cc1	RORg inh 7.08µM, VP16 counter 11.2µM
O=C(CSc1n[nH]c(-c2ccccc2O)n1)N1CCCc2ccccc21	RORg inh 11µM
S=c1[nH]nc(-c2cc(-c3ccco3)[nH]n2)n1-c1ccccc1	RORg inh 13µM
COc1ccc(C(=O)N2CCC[C@@]3(CCN(c4ncccn4)C3)C2)cc1	none (no result: NPSR antagonist, B2AR arrestin)
Cc1ccc(/C=C2\Oc3c(ccc(O)c3CN3CCN(C)CC3)C2=O)cc1	NPSR antagonist 7.9µM
Cc1cccc(CC2S/C(=N/c3ccccn3)NC2=O)c1 (stereo unspecified)	RORg inh 1.3µM, VP16 counter inconclusive
O=C(O)/C=C/C(=O)NNC(=O)c1ccccc1Br	RORg inh 11µM
COCCNC(=S)N/N=C(\C)c1cccc(OC)c1	RORg inh 4µM, VP16 counter inconclusive, B2AR arrestin inconclusive
S=C(Nc1ccccc1)NC1CCN(Cc2ccccc2)CC1	none
O=C(CSC(=S)N1CCOCC1)Nc1nccs1	none
CC1(C)Cc2c(sc3[nH]c(=S)n(Cc4ccccc4)c(=O)c23)CO1	VP16 counter 0.89µM, B2AR arrestin inconclusive
CCCC(=O)Nc1nc2c(ncn2[C@@H]2O[C@H]3COP(=O)(O)O[C@@H]3[C@@H]2OC(=O)CCC)c(=O)[nH]1	none (no result: NPSR antagonist, B2AR arrestin)
CCNc1nc(SC(C)C(=O)Nc2ccccc2)nc(N2CCOCC2)n1 (stereo unspecified)	none
CN(C)c1nc(NCc2ccccc2)nc(N/N=C/c2ccccc2F)n1	RORg inh 2.82µM, VP16 counter 6.31µM
Cc1noc(NS(=O)(=O)c2ccc(N/C=C/C(=O)c3ccc(F)cc3)cc2)c1C	none
Cc1ccc2c(c1)c1c3n2CCN(C(=O)CCl)C3CCC1 (stereo unspecified)	RORg inh 2.51µM, VP16 counter 11.2µM (no result: NPSR antagonist)
COc1ccccc1/C=C/C(=O)NCC(=O)N/N=C/c1ccccc1	none
CC(C)(C)NC(=S)NC(=O)C12CCC3CC(CC(C3)C1)C2	NPSR antagonist inconclusive, RORg inh 0.708µM
O=c1c(-c2ccccc2)c1-c1ccccc1	RORg inh inconclusive, VP16 counter 0.79µM
S=C(NCc1ccco1)N1CCN(C(c2ccccc2)c2ccccc2)CC1	NPSR antagonist inconclusive, RORg inh 12.6µM, VP16 counter inconclusive
Cc1noc(C)c1C(=O)NCc1ccccc1F	none
O=C(NCc1nc2ccccc2[nH]1)c1ccc(Cl)c(S(=O)(=O)N2CCCC2)c1	none
COc1ccc2c(c1)OC(C)(C)C(c1ccccc1)C2c1ccc(OCCN2CCCC2)cc1 (stereo unspecified)	none (no result: NPSR antagonist, B2AR arrestin)
Oc1cc(OCc2ccccc2)ccc1-c1[nH]ncc1-c1ccccc1	NPSR antagonist inconclusive, RORg inh 10µM, VP16 counter inconclusive
CCOC(=O)c1nncc(-c2ccccc2)n1	none (no result: NPSR antagonist, RORg inh, VP16 counter)
COc1ccc(N/C=C2\CCc3ccccc3C2=O)cc1	RORg inh 8.91µM, VP16 counter inconclusive
O=C1CCCC2[C@@H]3CCC[N@+]4([O-])CCC[C@H](CN12)C34 (stereo partly specified)	none (no result: NPSR antagonist, B2AR arrestin)
Cc1ccc(NCC(=O)N/N=C\c2cccc(O)c2)cc1	none
O=C(NC(=S)Nc1nc2ccccc2s1)c1cccs1	RORg inh inconclusive, VP16 counter inconclusive
Cc1ccccc1NC(=S)Nc1ccccn1	NPSR antagonist inconclusive, RORg inh 0.5µM, VP16 counter 1.6µM, B2AR arrestin inconclusive
CCN(CC)S(=O)(=O)c1cc(Cl)ccc1OC	none
C=C1[C@@H]2CC[C@H](C2)C1(C)C	none (no result: NPSR antagonist, B2AR arrestin)
C=CCC(C)(O)/C=C/c1ccccc1 (stereo unspecified)	none (no result: NPSR antagonist, B2AR arrestin)
CCOC(=O)N1N=C(c2ccc(C)cc2)CC1(O)C(F)(F)F (stereo unspecified)	RORg inh 6.31µM, VP16 counter 6.31µM
C=C1CN(C(C(=O)OC)C(C)C)S(=O)(=O)c2ccc(F)cc21 (stereo unspecified)	none (no result: NPSR antagonist, B2AR arrestin)
O=C(N/N=C/c1ccc(Br)s1)c1ccco1	RORg inh 6.31µM, VP16 counter 10µM
NC(=O)/C(=N\OC(=O)c1ccco1)c1nc(-c2ccc(Br)cc2)cs1	RORg inh 4.5µM, VP16 counter inconclusive
Cc1cccc(C)c1OCc1n[nH]c(=S)n1-c1ccccc1	RORg inh 1.3µM, VP16 counter inconclusive
Cc1ccc(C(=O)Nc2ncc(C)s2)s1	RORg inh 7.1µM, VP16 counter inconclusive (no result: NPSR antagonist)
Oc1ccc(CNc2cccc(F)c2F)c2cccnc12	none (no result: NPSR antagonist, RORg inh, VP16 counter)
CCC1OCCC=CC1C (stereo unspecified)	none (no result: NPSR antagonist, B2AR arrestin)
C=CCc1cccc(/C=N/NC(=O)CCCNc2ccc(C)cc2)c1O	RORg inh 1µM, VP16 counter 2µM
